30 compounds from PubChem BioAssay (EPA / NIEHS) can be followed below.

Several values for one entry are separate records, joined by “and”; a condition that tells them apart may be missing. Identical values can stand only once. Records with an inconclusive call do not appear. Activity calls are given as the source filed them. The calls were made as follows, unless noted: active = hit-call score of the fitted dose curve at least 0.9, where 1 is the maximum; inactive = score below 0.9.

Assay [1] can be described thus: ATG_NRF2_ARE_CIS: Attagene CIS-FACTORIAL HepG2 Assay for human Nuclear Factor Erythroid 2 Related Factor 2 (NFR2) response to Antioxidant Response Elements (ARE) (AID 2282992).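 As to AC50: reporter mRNA level measured by RT-PCR and capillary electrophoresis fluorescence.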 The settings on record: HepG2 Attagene ARE/NRF2 reporter, transcription factor activity; actives raise or lower the signal. An outline of the steps: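 Endogenous transcription factor activity in human liver HepG2 cells is tracked via a cis-element-driven reporter within a multiplexed set. mRNA induction is read by RT-PCR and capillary electrophoresis after 24 h, with DMSO as baseline.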

Assay [2] is described as follows: ATG_Oct_MLP_CIS: Attagene CIS-FACTORIAL HepG2 Assay for human Octamer-Binding Transcription Factor (Oct) (AID 2282993). The following applies: HepG2 Attagene cis-factorial Oct reporter, mRNA; actives raise or lower the signal. In a few lines: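 Using HepG2 cells bearing transfected cis-reporter constructs, mRNA induction was read after 24 h by fluorescent RT-PCR and capillary electrophoresis, with DMSO defining baseline for gain- or loss-of-signal fits.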

The target of assay [3] is Cellular tumor antigen p53 (Homo sapiens) (UniProt P04637). The assay can be described thus: ATG_p53_CIS: Attagene CIS-FACTORIAL HepG2 Assay for human p53 Transcription Factor (AID 2282994). The following applies: HepG2 p53 cis-element reporter, Attagene mRNA; actives raise or lower the signal. In a few lines: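 Steps: transfect HepG2 with multiplexed cis reporter constructs; dose chemicals 24 h; extract RNA, reverse-transcribe, PCR-amplify reporter sequences; FAM-label, HpaI-digest, resolve fragments by CE. Activity fitted both directions relative to DMSO.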

Assay [4] can be described thus: BSK_3C_TissueFactor: BioMAP Diversity Plus: 3C Assay for Tissue Factor Biomarker Activity (AID 2282997). The settings on record: BioMAP 3C HUVEC, tissue factor biomarker readout; actives raise or lower the signal. An outline of the steps:
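HUVEC, 3C system, 24 h post-dose; Tissue Factor by ELISA; bidirectional fit vs DMSO baseline.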

Assay [5] can be described thus: BSK_3C_uPAR: BioMAP Diversity Plus: 3C Assay for Urokinase-type plasminogen activator receptor (uPAR) Biomarker Activity (AID 2282998). The following applies: BioMAP 3C HUVEC, uPAR biomarker ELISA; actives raise or lower the signal. An outline of the steps: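 In this endothelial cell-based assay, human umbilical vein primary cells were treated with chemicals and harvested at 24 h. uPAR was quantified using ELISA, with gains or losses fitted relative to DMSO controls.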
For orientation: ELISA stands for enzyme-linked immunosorbent assay.

Assay [6] is described as follows: BSK_3C_VCAM1: BioMAP Diversity Plus: 3C Assay for Vascular cell adhesion molecule 1 (VCAM1) Biomarker Activity (AID 2282999). The following applies: BioMAP 3C HUVEC, VCAM1 ELISA, cytokine-stimulated; actives raise or lower the signal. In a few lines: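 Activity fitted in both directions relative to DMSO, with ELISA measurement of the surface marker on primary HUVEC (3C) at 24 h post-treatment; parallel SRB staining (0.1% SRB, TCA-fixed, 560 nm) flagged overt cytotoxicity.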

The nature of assay [7]: BSK_4H_Eotaxin3: BioMAP Diversity Plus: 4H Assay for Eotaxin 3 Biomarker Activity (AID 2283000).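 As to outcome: CCL26 protein level quantified by ELISA in parallel with SRB cytotoxicity check.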 The settings on record: primary human endothelial cells (HUVEC); actives raise or lower the signal. An outline of the steps:
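Readout is Eotaxin-3 (CCL26) level by ELISA in primary human umbilical vein endothelial cells harvested 24 h after chemical exposure; activity fitted in both directions against DMSO control.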

In assay [8] the target is human Peroxisome Proliferator-activated Receptor alpha (PPARa), PPARA (gene 5465) (UniProt Q07869). In words: ATG_PPARa_TRANS: Attagene TRANS-FACTORIAL HepG2 Assay for human Peroxisome Proliferator-activated Receptor alpha (PPARa) (AID 2283001; active = hit-call score of the fitted dose curve at least 0.9, where 1 is the maximum;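 as to AC50: potency for gain of reporter signal over DMSO so agonist or activator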). In a few lines: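 Transfected HepG2 cells treated with test chemical for 24 h. RNA isolated, reverse-transcribed with oligo(dT), PCR-amplified, FAM-labelled and HpaI-digested. Fragments sized by capillary electrophoresis; gain-of-signal fit relative to DMSO.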

The target of assay [9] is human Peroxisome Proliferator-activated Receptor delta (PPARd), PPARD (gene 5467) (UniProt Q03181). In words: ATG_PPARd_TRANS: Attagene TRANS-FACTORIAL HepG2 Assay for human Peroxisome Proliferator-activated Receptor delta (PPARd) (AID 2283002; active = hit-call score of the fitted dose curve at least 0.9, where 1 is the maximum). An outline of the steps:
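Read-out is induced reporter mRNA, quantified by RT-PCR with fluorescent labelling and capillary electrophoresis after 24 h dosing. Cells are HepG2 transiently carrying multiple GAL4-UAS reporter units driven by exogenous NR-GAL4 chimeras; DMSO serves as baseline.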

Assay [10] can be described thus: ATG_NF_kB_CIS: Attagene CIS-FACTORIAL HepG2 Assay for human Nuclear Factor Kappa B (NF-kB) (AID 2282991). The settings on record: HepG2 Attagene cis-factorial NF-kB reporter mRNA; actives raise or lower the signal. An outline of the steps:
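Transient MRTU transfection of human HepG2 liver cells → 24 h chemical exposure → total RNA, oligo(dT) RT → PCR, 6-FAM primer extension, HpaI digest 2 h 37 C → CE fragment analysis. Bidirectional fitting, DMSO negative control.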

Chain of human Peroxisome Proliferator-activated Receptor delta (PPARd), PPARD (gene 5467) (Q03181 whole entry, looked up, the tested form may be a part): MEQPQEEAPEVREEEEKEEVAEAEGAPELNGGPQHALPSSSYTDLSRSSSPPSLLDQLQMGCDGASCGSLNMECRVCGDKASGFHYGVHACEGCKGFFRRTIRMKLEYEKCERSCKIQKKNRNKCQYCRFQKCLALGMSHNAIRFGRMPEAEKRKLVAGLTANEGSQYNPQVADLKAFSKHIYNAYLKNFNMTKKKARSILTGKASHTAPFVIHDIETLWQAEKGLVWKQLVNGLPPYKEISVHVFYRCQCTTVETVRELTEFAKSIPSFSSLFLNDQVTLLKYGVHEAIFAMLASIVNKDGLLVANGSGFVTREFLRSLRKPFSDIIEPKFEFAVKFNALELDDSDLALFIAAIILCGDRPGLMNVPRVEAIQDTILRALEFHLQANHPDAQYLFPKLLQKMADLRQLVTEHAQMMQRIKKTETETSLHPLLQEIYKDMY
Chain of human Peroxisome Proliferator-activated Receptor alpha (PPARa), PPARA (gene 5465) (Q07869 whole entry, looked up, the tested form may be a part): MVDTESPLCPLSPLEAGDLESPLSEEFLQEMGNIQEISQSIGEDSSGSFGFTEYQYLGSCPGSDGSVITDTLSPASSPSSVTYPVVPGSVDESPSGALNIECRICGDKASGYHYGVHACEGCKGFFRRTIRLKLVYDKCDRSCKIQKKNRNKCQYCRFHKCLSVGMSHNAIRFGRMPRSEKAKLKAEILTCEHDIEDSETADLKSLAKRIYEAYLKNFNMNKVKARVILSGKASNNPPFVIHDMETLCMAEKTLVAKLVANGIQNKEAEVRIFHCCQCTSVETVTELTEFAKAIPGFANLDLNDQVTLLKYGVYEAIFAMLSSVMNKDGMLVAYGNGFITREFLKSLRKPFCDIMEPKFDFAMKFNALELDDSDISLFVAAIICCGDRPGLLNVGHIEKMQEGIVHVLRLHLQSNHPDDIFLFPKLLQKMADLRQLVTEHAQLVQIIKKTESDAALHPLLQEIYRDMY
Chain of Cellular tumor antigen p53 (Homo sapiens) (P04637 whole entry, looked up, the tested form may be a part): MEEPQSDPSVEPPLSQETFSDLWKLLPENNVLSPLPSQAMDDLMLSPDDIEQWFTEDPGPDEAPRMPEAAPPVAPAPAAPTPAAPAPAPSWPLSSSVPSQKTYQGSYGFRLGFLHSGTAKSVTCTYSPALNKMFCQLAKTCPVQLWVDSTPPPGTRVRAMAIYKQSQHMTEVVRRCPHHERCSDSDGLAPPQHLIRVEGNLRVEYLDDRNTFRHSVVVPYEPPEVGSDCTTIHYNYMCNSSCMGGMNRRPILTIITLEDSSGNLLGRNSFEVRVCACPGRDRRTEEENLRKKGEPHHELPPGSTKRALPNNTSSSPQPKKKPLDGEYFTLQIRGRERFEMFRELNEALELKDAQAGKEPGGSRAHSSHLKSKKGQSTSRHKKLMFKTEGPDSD

As usually defined, the AC50 is the concentration giving half of the maximal activity seen. In the case of `CCCCCCCCCCCCN(C)C`, the results for the AC50 in [1], in [2] and in assay [3] were 46.9 µM (active), 54.9 µM (active) and 33.4 µM (active), respectively. Further, the result in [4], in [5], in assay [6], in assay [7], in [8] and in assay [9] was inactive.

Turning to `O=[N+]([O-])c1ccc(Cl)c([N+](=O)[O-])c1`, the result in assay [1], in assay [2] and in assay [3] was inactive.

Consider `CNC(=O)N(C)c1nc2ccccc2s1`, for which the outcome in assay [10], in [8] and in assay [9] was inactive. The AC50 in [1] is 14.5 µM (active).

`Cc1cc(C(C)(C)c2ccc(O)c(C)c2)ccc1O`: the half-maximal activity concentration (AC50) in assay [1] was 11.7 µM (active); in [2], 34.8 µM (active); in assay [3], 33.7 µM (active); in [4] it was 13.6 µM (active); in [5], 10 µM (active); in assay [6] it was 15 µM (active). Besides, the result in assay [7] and in assay [9] was inactive.

With `O=C(CBr)c1ccc(O)cc1`, the AC50 in [1] is 41.5 µM (active). Besides, the compound was called inactive in [2] and in assay [3].

Regarding `CCCCOC(=O)COC(=O)c1ccccc1C(=O)OCCCC`, the result in assay [1], in [2], in assay [3], in assay [4], in [5] and in assay [6] was inactive. Moreover, the outcome in assay [7] and in assay [8] was inactive.

With `c1cc[c]([Sb]([c]2ccccc2)[c]2ccccc2)cc1`, the compound was classed as inactive in [10], in assay [3], in assay [8] and in [9]. For the same compound, in assay [1], the AC50 is 70.3 µM (active).

Take `Clc1cnc(Oc2ccc(Oc3ncc(Cl)cc3Cl)cc2)c(Cl)c1`: the result in [10], in assay [1], in [3] and in [8] was inactive.

Turning to `CCCCC(CC)C(=O)Cl` (stereo not drawn), the call in [10], in assay [1], in assay [3] and in [8] was inactive.

Turning to `CN(N=O)c1ccc([N+](=O)[O-])cc1`, the compound was classed as inactive in assay [10] and in [8]. Besides, the AC50 in assay [1] is 32.3 µM (active).

Consider `C[CH2][Hg][S]c1ccccc1C(=O)O`, for which the compound was called inactive in [10], in assay [3] and in assay [8]. For the same compound, the AC50 in [1] was 0.3 µM (active).

As for `CC(C)(C)c1cc([N+](=O)[O-])cc(C(C)(C)C)c1O`, the AC50 was 2.48 µM (active) in assay [1]; 19.8 µM (active) in assay [2]; 3.94 µM (active) in assay [4]; 0.467 µM (active) in [5]; 9.12 µM (active) in [6]; 0.016 µM (active) in assay [7]. Also, the call in assay [3], in [8] and in [9] was inactive.

For `CCC[N+](CCC)(CCC)CCC`, the outcome in assay [1], in assay [2] and in assay [3] was inactive.

With `C=CC(=O)OCC(COC(=O)C=C)(COC(=O)C=C)COC(=O)C=C`, the AC50 was 1.96 µM (active) in [10], 8.93 µM (active) in assay [3] and 100 µM (active) in assay [8]. Moreover, the compound was classed as inactive in [1] and in [9].

As to `COCC(=O)N(c1c(C)cccc1C)[C@H](C)C(=O)OC`, the result in [1], in assay [2], in assay [3], in assay [4], in [5] and in assay [6] was inactive. Also, the outcome in assay [7] and in [8] was inactive.

With `C=C(C)C(=O)OCCCCOC(=O)C(=C)C`, in assay [1], the AC50 is 48.3 µM (active).

`NNCCO`: the call in assay [1] and in assay [2] was inactive.

On to `O=C(O)COc1ccc(Cl)cc1`, for which the compound was classed as inactive in assay [10], in assay [1], in assay [3], in assay [8] and in assay [9].

Regarding `Clc1cccc(Cl)c1Cl`, the outcome in assay [10], in assay [1], in assay [4], in assay [5], in assay [6] and in assay [7] was inactive. Also, in assay [8], the compound was called inactive.

Take `O=C(O)CC(O)(CC(=O)O)C(=O)O`: the result in assay [1], in assay [2], in assay [3] and in assay [8] was inactive.

In the case of `CN(C1CCCCC1)C1CCCCC1`, in assay [1], the AC50 was 61.1 µM (active). Moreover, the call in [2] was inactive.

With `Cc1cc(C)cc(C)c1`, the outcome in assay [10], in assay [1], in [4], in [5], in [6] and in assay [7] was inactive. Moreover, the outcome in assay [8] was inactive.

`C#CCO`: the compound was called inactive in assay [1], in [2], in [3], in assay [8] and in [9].

In the case of `COc1ccccc1N`, the call in [1], in assay [2], in assay [4], in assay [5], in [6] and in [7] was inactive. In assay [8], the result was inactive.

As for `N#Cc1cccnc1`, the outcome in assay [1], in [2], in assay [4], in assay [5], in assay [6] and in assay [7] was inactive. For the same compound, the call in assay [8] was inactive.

As to `Nc1nc(N)nc(Cl)n1`, the outcome in [1], in assay [2], in [3] and in [8] was inactive.

As to `CCCCN(CCCC)C(=S)S`, the half-maximal activity concentration (AC50) in assay [1] is 23.5 µM (active). The call in [2] and in assay [8] was inactive.

For `OC[P+](CO)(CO)CO`, the AC50 in [1] is 30.2 µM (active) and 26.4 µM (active). In addition, the outcome in [2], in [3], in assay [8] and in assay [9] was inactive.

With `C[N+](C)(C)Cc1ccccc1`, the call in [1], in assay [2] and in [8] was inactive.

Turning to `O=C(O)COc1cc(Cl)c(Cl)cc1Cl`, the compound was called inactive in assay [1], in assay [2], in [4], in [5], in assay [6] and in [7].
